Experimental findings from PubChem BioAssay (NCATS) are described below.

Assay [1] concerns the target 3',5'-cyclic-AMP phosphodiesterase 4B (Homo sapiens) (UniProt Q07343). Kind of assay: qHTS Assay for Inhibitors of PDE-IV (AID 607). The essentials:
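The readout is membrane depolarisation from a cAMP-sensing CNG channel, detected with a potential dye at ex 535/em 590. Cells were HEK293-derived (endogenous PDE-IV) at 1000 cells/well, titrated up to 22.9 uM final.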

A short description of assay [2]: Cellular Toxicity (caspase-3) HepG2 (AID 654; active means well fitted curve in the direction sought with a large enough effect; an effect the other way counts as inactive or inconclusive;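 further: cells exposed to compound for 16 hours before reading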). The essentials:
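Concentration-response AC50 values reflect caspase-3/7 induction in HepG2 cells after 16 hours of compound exposure, quantified by luminescence from liberated aminoluciferin and referenced to 100 uM tamoxifen as full stimulation.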

A short description of assay [3]: Cellular Toxicity (caspase-3) Jurkat (AID 655; active means well fitted curve in the direction sought with a large enough effect; an effect the other way counts as inactive or inconclusive;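 further: cells exposed to compound for 16 h at 37 °C before reading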). The essentials: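 Jurkat cells (5000/well) in complete medium exposed 16 h at 37 C; caspase-3/7 activity read by Caspase-Glo luminescence after 20 min at room temperature. Normalized to DMSO and 100 uM tamoxifen; AC50 from Hill fits.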
The nature of assay [4]: Cellular Toxicity (caspase-3) HUV-EC-C (AID 656; active means well fitted curve in the direction sought with a large enough effect; an effect the other way counts as inactive or inconclusive). In a few lines:
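HUV-EC-C cells (1000/well) in complete medium, compound-treated 16 h at 37 °C; caspase-3/7 activity read by Caspase-Glo 3/7 luminescence. Normalized to DMSO (basal) and 100 uM tamoxifen (100%); AC50 from Hill-equation concentration-response fits.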

The nature of assay [5]: Cellular Toxicity (caspase-3) SHSY5Y (AID 657; active means well fitted curve in the direction sought with a large enough effect; an effect the other way counts as inactive or inconclusive). The essentials: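 SH-SY5Y human neuroblastoma cells, 1500/well, exposed to compound for 16 hours at 37 °C in complete medium. Caspase-3/7 activity read by Caspase-Glo luminescence after 1 hr at room temperature, normalized to DMSO and 10 uM staurosporine; AC50 from Hill fit.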
The nature of assay [6]: Cellular Toxicity (caspase-3) BJ (AID 658; active means well fitted curve in the direction sought with a large enough effect; an effect the other way counts as inactive or inconclusive). In a few lines:
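Plated BJ cells (1000/well) rested 5 hr, received compound for 16 hr at 37 °C, then Caspase-Glo 3/7 reagent for 1 hr at room temperature before luminescence reading.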

Assay [7] in a line: Cellular Toxicity (caspase-3) MRC-5 (AID 659; active means well fitted curve in the direction sought with a large enough effect; an effect the other way counts as inactive or inconclusive). The essentials:
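Apoptosis readout in MRC-5 cells: luciferase light generated after caspase 3/7 cleaves a peptide-aminoluciferin substrate, measured post 16 hr compound incubation at 37 °C.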

The nature of assay [8]: Cellular Toxicity (caspase-3) Mesangial (AID 660; active means well fitted curve in the direction sought with a large enough effect; an effect the other way counts as inactive or inconclusive;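 further: cells exposed to compound for 16 h before the caspase read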). The conditions noted are these: Potency: caspase-3 activation. In a few lines: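 AC50 values come from Hill-equation fits of caspase 3/7 activation, measured as Caspase-Glo luminescence in human glomerular mesangial cells exposed to compound for 16 h at 37 °C; 100% set by 100 uM tamoxifen.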
A short description of assay [9]: Cellular Toxicity (caspase-3) SK-N-SH (AID 661; active means well fitted curve in the direction sought with a large enough effect; an effect the other way counts as inactive or inconclusive). In a few lines:
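Apoptosis readout in SK-N-SH neuroblastoma: Caspase-Glo 3/7 luminescence following 16 hr treatment in complete culture medium. Normalization used DMSO and 10 uM staurosporine controls.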

Records with an inconclusive call do not appear. Where a call stands in place of a potency, no number is given. Calls of active or inactive are those of the source. Unless noted, the call rests on the fitted dose curve; in most records, active means well fitted activation curve with a large enough effect in the main read-out, with a control signal flat (not every such curve was filed as active); inconclusive means small, poorly fitted or top-dose-only effect, or effect the other way, or a change in a side signal; inactive means flat fitted curve, though single readings scatter.

Sequence of 3',5'-cyclic-AMP phosphodiesterase 4B (Homo sapiens) (Q07343 whole entry, looked up): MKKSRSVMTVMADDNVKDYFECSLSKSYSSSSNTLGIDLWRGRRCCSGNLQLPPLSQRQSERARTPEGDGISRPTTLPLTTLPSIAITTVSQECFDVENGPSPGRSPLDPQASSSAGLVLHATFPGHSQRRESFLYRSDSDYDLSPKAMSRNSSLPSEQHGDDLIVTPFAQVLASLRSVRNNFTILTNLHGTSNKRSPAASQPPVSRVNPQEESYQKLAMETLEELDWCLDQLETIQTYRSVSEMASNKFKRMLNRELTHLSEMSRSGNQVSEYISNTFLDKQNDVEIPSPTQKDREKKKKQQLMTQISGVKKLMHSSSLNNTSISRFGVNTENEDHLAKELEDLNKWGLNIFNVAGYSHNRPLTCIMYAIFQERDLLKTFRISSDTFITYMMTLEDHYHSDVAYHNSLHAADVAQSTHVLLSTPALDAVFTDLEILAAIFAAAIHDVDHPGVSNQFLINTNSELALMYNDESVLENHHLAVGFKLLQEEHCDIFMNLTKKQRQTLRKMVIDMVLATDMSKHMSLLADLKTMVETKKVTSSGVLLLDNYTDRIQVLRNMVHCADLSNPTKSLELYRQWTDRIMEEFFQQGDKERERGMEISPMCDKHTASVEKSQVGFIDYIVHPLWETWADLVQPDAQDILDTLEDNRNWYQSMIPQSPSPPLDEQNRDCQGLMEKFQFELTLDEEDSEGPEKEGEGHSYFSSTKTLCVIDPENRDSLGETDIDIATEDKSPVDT

Regarding `CC(C)Cc1ccc([C@H](C)C(=O)O)cc1`, in assay [1], the outcome was inactive.
On to `C[N+](C)(CCCCCC[N+](C)(C)CCCN1C(=O)c2cccc3cccc(c23)C1=O)CCCN1C(=O)c2cccc3cccc(c23)C1=O`, for which the call in assay [1] was inactive.
On to `CC(C)(C=O)Cc1cc(C(C)(C)C)c(O)c(C(C)(C)C)c1`, for which the result in [1] was inactive.
Same read-out and setting: the result for `O=C(O)Cc1ccc(-c2ccccc2)cc1` reads “inactive”; that for `O=C(Nc1cccc(C(=O)Nc2ccc(S(=O)(=O)O)c3cc(S(=O)(=O)O)cc(S(=O)(=O)O)c23)c1)Nc1cccc(C(=O)Nc2ccc(S(=O)(=O)O)c3cc(S(=O)(=O)O)cc(S(=O)(=O)O)c23)c1`, “inactive”; that for `O=Nc1ccc2oc(=O)ccc2c1`, “inactive”.
Same read-out and setting: the result for `N[C@H](CCCP(=O)(O)O)C(=O)O` reads “inactive”; that for `COc1ccccc1CNCCCCCCNCCCCCCCCNCCCCCCNCc1ccccc1OC`, “inactive”; that for `COc1cc(OC)c(/C=C2/C(=O)Nc3ccccc32)c(OC)c1`, “inactive”.
Same read-out and setting: the result for `CN1[C@@H]2CC[C@H]1CC(OC(c1ccccc1)c1ccccc1)C2` (stereo not given in full) reads “inactive”.
On to `O=C(O)c1cc(O)c(O)c(O)c1`, for which the Potency entry in [2], in [3], in assay [8] and in assay [9] was “inactive” in each case. Besides, the compound was called inactive in assay [4], in assay [5], in [6] and in assay [7].
With `COc1ccccc1N1CCN(CCCCNS(=O)(=O)c2cccc3c(N(C)C)cccc23)CC1`, the call in assay [1] was inactive.
Still for that read-out and setting: the result for `CN1CCc2ccccc2Cc2[nH]c3ccccc3c2CC1` reads “inactive”; that for `Fc1ccc(C(OCCCc2cnc[nH]2)c2ccc(F)cc2)cc1`, “inactive”; that for `C[N+]1(C)CCC(OC(=O)C(c2ccccc2)c2ccccc2)CC1`, “inactive”.
On the same count and under the same terms, the result for `N=C(N)SCCc1ccc(CCSC(=N)N)cc1` reads “inactive”.
Consider `CC(C)NCC(O)COc1cccc2ccccc12` (stereo not given), for which the Potency result in [2], in assay [3], in assay [8] and in [9] was “inactive” throughout. Besides, the compound was classed as inactive in [4], in assay [5], in [6] and in assay [7].
`COC(=O)c1c(C)[nH]c(C)c1C(=O)c1ccccc1Cc1ccccc1`: the call in [1] was inactive.
The same measure, in the same setting: the result for `Cc1ccc(O)c(N=Nc2ccccc2)n1` reads “inactive”.
Same read-out and setting: the result for `Cc1cc(NC(=O)Nc2ccc3c(ccn3C)c2)sn1` reads “inactive”; that for `O=C(Nc1ccccc1)c1cc([N+](=O)[O-])ccc1Cl`, “inactive”; that for `O=S(=O)(c1cccc2c(I)cccc12)N1CCCNCC1`, “inactive”.
With `O=c1cc(-c2ccccc2)oc2ccccc12`, the Potency result in [2], in assay [3], in assay [8] and in assay [9] was “inactive” throughout. Moreover, the compound was called inactive in assay [4], in assay [5], in [6] and in assay [7].
On to `CC(C)NC[C@H](O)COc1cccc2[nH]ccc12`, for which, in assay [1], the result was inactive.
Still for that read-out and setting: the result for `O=C(O)c1cc([N+](=O)[O-])ccc1NCCCc1ccccc1` reads “inactive”.
Still for that read-out and setting: the result for `CN=c1nc(-c2ccccc2)n(-c2ccccc2)s1` reads “inactive”.
Consider `Oc1cc2c(cc1O)CN(C(=S)NCCc1ccc(Cl)cc1)CCC2`, for which the result in [1] was inactive.
On the same count and under the same terms, the result for `N#C/C(=C\c1ccc(O)c(O)c1)C(=O)NCCCc1ccccc1` reads “inactive”.
On the same count and under the same terms, the result for `NCCCS(=O)(=O)O` reads “inactive”.
Still for that read-out and setting: the result for `Nc1cc(-c2ccncc2)c[nH]c1=O` reads “inactive”; that for `N#C/C(=C\c1ccc(O)c(O)c1)C(=O)NCc1ccccc1`, “inactive”.
Turning to `COc1cccc(C(=O)NCCN2CCN(c3ccc(Cl)cc3)CC2)c1`, the compound was classed as inactive in [1].
Consider `CN(C)C(N)=NCCC[C@H](N)C(=O)O`, for which the compound was called inactive in assay [1].
As for `NCCCCC(=O)O`, in [1], the call was inactive.
